Results taken from PubChem BioAssay AID1224856 (National Center for Advancing Translational Sciences (NCATS), 2016).
Inconclusive results are not listed. Where a call stands in place of a potency, no number is given. Calls of active or inactive are those of the source. The call rests on the fitted dose curve; in most records, active means well fitted curve in the direction sought with a large enough effect; inconclusive means small, poorly fitted or top-dose-only effect, or another doubt; inactive means no such curve, though single readings can be large or run the other way.

Assay: Cell viability assay for measurement of the protective activity of small molecules against cell death caused by Zika virus infection in human astrocytes
Conditions: human astrocytes ZIKV-induced death, ATP luminescence, 72 h; series mostly up to 46.1 µM
Excerpt: National Center for Advancing Translational Sciences [NCATS] Johns Hopkins University School of Medicine Florida State University Assay Overview: Zika virus infection causes cell death in certain cell types including human neural progenitor cells (hNPCs), astrocytes, and astrocytoma cell line (SNB-19). This cell viability assay measures the ATP content (level) in human astrocytes using a luminescence readout that is proportional to viable cell numbers. Decrease in the luminescence signal after Zika virus infection indicates the cell death caused by Zika virus. Small molecule inhibitors […] the decreased luminescence signal after Zika virus infection, indicating the protective effect of that small molecule on the cell death caused by Zika virus infection. This observed protective effect of small molecules against Zika virus induced cell death may result from inhibition of virus replication or cellular response to the virus infection.
Assay Protocol Summary: The medium for astrocytes contains AM basal medium (ScienCell, Cat.# 1801), AGS (ScienCell, Cat.# 1801), 10% FBS, and 1% Pen/Strep. The ATP content assay kit (PerkinElmer, Cat.# 6016731) was used to determine cell viability. The reagent was reconstituted and prepared as described by the manufacturer. Cells were seeded in 384- or 1536-well assay plates and cultured at 37 C with 5% CO2 for 16 to 20 hours. The typical cell seeding density in the 1536-well plate assay is 350 cells/well in 3 ul medium for astrocytes in the tissue cultured treated/PDL coated plates. Compounds were added to cells and incubated for one hour before addition of ZIKV solution to cells (2 FFU/cell). After incubation at 37 C with 5% CO2 for 72 hours, the reagent mixture of the ATP content assay kit was added to each well, followed by incubation at room temperature for 10 minutes. The luminescence intensity of the assay plates was measured using a ViewLux plate reader (PerkinElmer). […] The percentage inhibitions of the decreased cell viability by small molecule inhibitors were then calculated.

Row | SMILES | Potency
1 | CN(C)c1ccc(C(=C2C=CC(=[N+](C)C)C=C2)c2ccccc2)cc1 | inactive
2 | CC=CC[C@@H](C)C(=O)[C@H]1C(=O)N[C@@H](C(C)C)C(=O)N(C)CC(=O)N(C)[C@@H](CC(C)C)C(=O)N[C@@H](C(C)C)C(=O)N(C)[C@@H](CC(C)C)C(=O)N[C@@H](C)C(=O)N[C@H](C)C(=O)N(C)[C@@H](CC(C)C)C(=O)N(C)[C@@H](CC(C)C)C(=O)N(C)[C@@H](C(C)C)C(=O)N1C | inactive
3 | CN(C)c1ccc(/C=C2\C(=O)Nc3ccccc32)cc1 | inactive
4 | O=C1NC(=O)C(=Cc2ccc(-c3ccc(F)cc3)o2)S1 | inactive
5 | CCN(CC)c1ccc(C(=C2C=CC(=[N+](CC)CC)C=C2)c2cc(S(=O)(=O)O)ccc2S(=O)(=O)[O-])cc1 | inactive
6 | NC(=O)c1cccc2[nH]c(-c3ccc([C@H]4CCCN4)cc3F)nc12 | inactive
7 | Cc1cc(O)c2ccccc2c1O | inactive
8 | O=S(=O)(O)c1ccc2nc(-c3ccccc3)[nH]c2c1 | inactive
9 | CO[C@H]1C(=O)[C@]2(C)[C@@H](OC)C[C@H]3OC[C@@]3(OC(C)=O)[C@H]2[C@H](OC(=O)c2ccccc2)[C@]2(O)C[C@H](OC(=O)[C@H](O)[C@@H](NC(=O)OC(C)(C)C)c3ccccc3)C(C)=C1C2(C)C | inactive
10 | CCCCCCCCCCCC(=O)[O][Sn]([CH2]CCC)([CH2]CCC)[O]C(=O)CCCCCCCCCCC | inactive
11 | COc1cccc(-c2cc(=O)c3ccccc3o2)c1N | inactive
12 | O=C(C=CC=Cc1ccc2c(c1)OCO2)N1CCCCC1 | inactive
13 | CC(C(=O)O)c1ccc(-c2ccccc2)c(F)c1 (stereo not given) | inactive
14 | COc1ccc(/C=C/C(=O)Nc2ccccc2C(=O)O)cc1OC | inactive
15 | O=c1c2ccccc2[se]n1-c1ccccc1 | inactive
16 | CCCCCCCC/C=C/C(=O)O | inactive
17 | C[C@@H]1CCN(C(=O)CC#N)C[C@H]1N(C)c1ncnc2[nH]ccc12 | inactive
18 | O=C(O)c1ccccc1Nc1cccc(C(F)(F)F)c1 | inactive
19 | Cc1csc(NC(=O)c2sc3nc4c(c(C(F)(F)F)c3c2N)CCC4)n1 | inactive
20 | CCOC1OC(=O)C[C@H]1NC(=O)[C@@H]1CCCN1C(=O)[C@@H](NC(=O)c1ccc(N)c(Cl)c1)C(C)(C)C (stereo not given in full) | inactive

Row | SMILES | Potency
21 | COc1ccc(-c2cc(=O)c3c(O)cc(O)cc3o2)cc1O | inactive
22 | NC(N)=NN=C(/C=C/c1ccc([N+](=O)[O-])o1)/C=C/c1ccc([N+](=O)[O-])o1 | inactive
23 | CCCCCNC(=O)N1CCC(CN(Cc2ccc(Cl)cc2)Cc2ccc([N+](=O)[O-])s2)C1 (stereo not given) | inactive
24 | CC(C(=O)O)c1ccc(C(=O)c2cccs2)cc1 (stereo not given) | inactive
25 | Nc1c(S(=O)(=O)O)cc(Nc2ccc(Nc3nc(Cl)nc(Nc4ccc(S(=O)(=O)O)cc4)n3)c(S(=O)(=O)O)c2)c2c1C(=O)c1ccccc1C2=O | inactive
26 | CCCCCCOc1ccccc1C(N)=O | inactive
27 | CCCC(=O)OC[C@@H](OC(=O)CCC)[C@@H](OC(=O)CCC)[C@H](Cn1c2nc(=O)[nH]c(=O)c-2nc2cc(C)c(C)cc21)OC(=O)CCC | inactive
28 | CN1CC(=O)N/C1=N/C(=O)Nc1cccc(Cl)c1 | inactive
29 | COc1ccc(-c2cc(=S)ss2)cc1 | inactive
30 | CC(C)[N+](C)(CCC(C(N)=O)(c1ccccc1)c1ccccc1)C(C)C | inactive
31 | CC(=O)Nc1ccc([C@H](C)C(=O)Nc2ncc(C(C)C)s2)cc1 | 4.89 µM (active)
32 | COc1ccc(C=CC(=O)Nc2ccccc2C(=O)O)cc1OC | inactive
33 | O=C1C=CC[C@@H]2[C@H]3CCCN4CCC[C@@H](CN12)[C@@H]34 | inactive
34 | Cc1cccc(/C=C/c2ccccc2)n1 | inactive
35 | O=C(O)c1cc([N+](=O)[O-])ccc1NCCCc1ccccc1 | inactive
36 | COP(=S)(OC)SCN1C(=O)c2ccccc2C1=O | inactive
37 | O=C(Nc1ccc(Br)cc1)c1cc(Br)cc(Br)c1O | inactive
38 | COc1ccc2nc(NC(=O)Nc3ccccc3)sc2c1 | inactive
39 | O=C(/C=C/c1ccc(O)cc1)c1ccc(O)cc1O | inactive
40 | CC(C)c1ccc2oc3nc(N)c(C(=O)O)cc3c(=O)c2c1 | inactive
